PP1 inh: counter-screen for PP5 inhibitors: inhibitors of human PP1-alpha. P62136. purified PP1alpha, OMFP fluorescence. inhibition, % at 6.7 µM. 320,000 compounds, 0.9% hits. AID 2235;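 active = inhibition above the mean inhibition of all tested compounds plus 3 SD, computed separately for each screening campaign, cut at about 15% in these data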
PP5 inh: inhibitors of human protein phosphatase 5 (PP5); inhibition, % at 6.7 µM; P53041; 320,000 compounds, 0.18% hits; purified PP5c, OMFP substrate fluorescence;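 active = inhibition above the campaign's mean inhibition across all tested compounds plus 3 SD, cut at about 9.5% in these data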;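 also: 0% = DMSO only and 100% = 100 µM cantharidin control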
NadD inh: blocks S. aureus nicotinate mononucleotide adenylyltransferase. 360,000 compounds, 0.78% hits. purified NadD enzyme, colorimetric absorbance read-out. inhibition, % at 20 µM. AID 602399; in the data active = inhibition above about 26%
Rpn11 block: blocks the human proteasome subunit Rpn11; inhibition, % at 20 µM; O00487; human 26S proteasome, Ub4-pepOG fluorescence polarization; 20S core pre-blocked with epoxomicin; 360,000 compounds, 0.59% hits;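 active = inhibition at 20 µM, scaled to each plate's controls, above about 33%, limit read from the data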
Target sequence (O00487 whole entry, looked up): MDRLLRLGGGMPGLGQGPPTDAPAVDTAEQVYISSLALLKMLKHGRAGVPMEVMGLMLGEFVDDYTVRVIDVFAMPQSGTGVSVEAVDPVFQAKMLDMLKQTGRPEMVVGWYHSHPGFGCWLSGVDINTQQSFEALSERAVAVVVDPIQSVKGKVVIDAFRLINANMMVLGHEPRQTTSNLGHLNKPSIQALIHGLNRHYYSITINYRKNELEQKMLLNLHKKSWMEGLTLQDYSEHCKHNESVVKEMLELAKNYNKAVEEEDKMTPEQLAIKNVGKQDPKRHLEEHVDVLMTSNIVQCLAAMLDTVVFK
PREPL inhibitor: inhibits the human prolyl oligopeptidase-like enzyme; recombinant PREPL, fluorescence polarization activity-based probe; 320,000 compounds, 0.68% hits; inhibition, % at 5.96 µM; Q4J6C6; in the data active = inhibition above about 43%;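 also: 0% = enzyme with DMSO and 100% = wells lacking enzyme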
An asterisk follows results filed as active; x = not tested or not shown. The list is not random: actives were taken first. Their share in the collection is about 2.4%.

SMILES	PP1 inh	PP5 inh	NadD inh	Rpn11 block	PREPL inhibitor
CC1CCCN(C(=O)c2ccc3c(=O)n4nc(Nc5ccccc5)sc4nc3c2)C1 (centres undefined)	x	x	15	-7	x
Nc1[nH]n(-c2ccccc2)c(=O)c1N=Nc1ccc2c(c1)OCCO2	2	2	-8	-4	27
O=C(Nc1csc([N+](=O)[O-])c1)Nc1ccccc1Cl	2	2	-4	5	12
Cc1ccc(-c2nn(-c3cccc(F)c3)cc2CN2CCN(c3ccccn3)CC2)o1	-1	3	-3	3	4
COc1ccc(C2NCCc3c2[nH]c2ccccc32)cc1COc1ccc(F)cc1 (centres undefined)	17*	4	14	3	38
Cc1cc(N)c2cc(NC(=O)/C=C/c3ccccc3Cl)ccc2n1	15	-1	5	136*	-35
Cn1c(=O)c(C#N)c(-c2ccc(F)cc2)c2cc(C(=O)c3cc(Cl)cc(Cl)c3O)cnc21	13	4	24*	5	-3
Cc1ccc(CN2C(=O)C3CCCN3c3ncccc32)cc1 (centres undefined)	9	-1	12	7	6
CCc1ccc(C(=O)NNC(=O)C2CC(=O)N(c3ccc4c(c3)OCCO4)C2)cc1 (centres undefined)	-2	2	-5	12	4
COc1cc2c(cc1OC)C1(Nc3c-2c(-c2ccccc2)nn3-c2ccccc2)C(=O)Nc2ccccc21 (centres undefined)	1	1	40*	22	3
COc1ccc(Cl)cc1NC(=O)c1[nH]c(C)c(C(C)=O)c1C	17*	2	1	-3	1
Fc1ccc2c(c1)C(c1ccc(N3CCOCC3)cc1)=NNC(c1cccs1)=N2	2	2	10	82*	20
COc1ccccc1CNC(=O)Cn1cc([N+](=O)[O-])ccc1=O	0	3	4	12	-3
CCc1ccccc1NC(=O)c1nnn(CC(=O)Nc2cccc(C)c2)c1N	4	1	-3	-4	-5
CCOc1ccc2nc3cc(N=Nc4ccc(N)nc4N)ccc3c(N)c2c1	x	x	32*	-32	x
Cc1nc2ccccn2c1C(=O)N=Nc1c(O)[nH]c2ccccc12	0	-2	0	-5	1
COC(=O)c1ccc(CSc2nnc(NC(=O)C3CC(=O)N(c4ccc5c(c4)OCCO5)C3)s2)cc1 (centres undefined)	15*	3	23	14	1
CCC(Sc1nc2ccsc2c(=O)n1Cc1ccc(C(=O)O)cc1)C(=O)Nc1cc(Cl)ccc1C (centres undefined)	x	x	19	17	x
CCOc1ccc(C(=O)NCC(=O)NCC(c2ccco2)N2CCCCC2)cc1 (centres undefined)	0	2	0	4	8
CC(=O)Nc1ccc(S(=O)(=O)N2C(C)CCCC2C)cc1 (centres undefined)	1	0	-4	-8	1
Cc1ccc2c(c1)N(CC(=O)NCCCN1C(C)CCCC1C)C(=O)c1cccnc1O2 (centres undefined)	-1	2	1	0	-2
O=C(COc1ccccc1)Nc1nnc(-c2ccc(Cl)cc2)o1	17*	-4	4	10	5
COc1ccc(N2CCc3c(C)nc4c(OC)cc(OC)cc4c32)c(OC)c1	1	2	-2	1	48*
COc1cc(/C=N\NC(=O)c2ccc(-c3ccccc3)cc2)ccc1OCC(N)=O	x	x	-4	2	x
Cc1ccc(C(=O)C2=C(O)C(=O)N(Cc3ccco3)C2c2cccc(Br)c2)o1 (centres undefined)	22*	2	21	3	-1
SMILES	PP1 inh	PP5 inh	NadD inh	Rpn11 block	PREPL inhibitor
Cn1c(=O)c2cc(NC(=O)NCc3ccccc3)ccc2n1Cc1ccc(Cl)cc1	x	x	1	7	x
Cc1cccc(NC(=O)COC(=O)c2cccs2)c1C	-4	1	-2	-6	7
CCN(CC)S(=O)(=O)c1cccc(C(=O)N/N=C/c2cccc(O)c2O)c1	16*	0	0	-5	15
O=C(CSc1nc(-c2ccccc2)nc2c1Cc1ccccc1O2)Nc1ccccc1	2	3	x	x	-13
C#CCOCCOCCOCCNc1nc(N2CCN(C(=O)CCCCCCCCCCNC(=O)[C@H]([C@@H](C)CC)n3cc(CCCCN=C(N)N)nn3)CC2)nc(N2CCN(C(=O)CCCCCCCCCCNC(=O)[C@H](CCCCN)n3cc(C[C@@H](C)CC)nn3)CC2)n1	71*	9	x	x	57*
CN1CCN(c2nc3ccccn3c(=O)c2C=C(C#N)C#N)CC1	-1	-1	-6	-2	0
Nc1c(C(=O)NCC2CCCO2)sc2nc3c(c(-c4ccco4)c12)CC/C3=C\c1ccco1 (centres undefined)	x	x	93*	-7	x
COc1ccc(/C=C(\C#N)C(=O)Nc2cccc3ncccc23)cc1OC	5	-1	0	-3	3
Oc1ccc(-c2nc3ccc4ccccc4c3c3c2CCC3)cc1O	-2	1	39*	0	16
Cc1cc(N2C(=O)C(O)=C(C(=O)c3cc4ccccc4o3)C2c2cccc(Br)c2)no1 (centres undefined)	37*	4	19	16	16
O=C(/C=C/c1ccc([N+](=O)[O-])cc1)NCCc1ccccc1	-1	3	-2	-12	9
COCCn1nnnc1CN(CCc1ccccc1)Cc1cc2cc(OC)ccc2[nH]c1=O	1	-1	-3	-2	54*
NC(=O)[C@H](Cc1cc2ccccc2s1)NC(=O)[C@@H]1CC2(CC(c3cccc(NC(=O)[C@@H]4CCC(=O)N4)c3)=NO2)CN1C(=O)/C=C/Sc1ccccc1 (some centres undefined)	17*	1	23	16	-5
Cc1cc(O)c(C=O)c2c1C(=O)Oc1c(CO)c(O)c3c(c1O2)C(O)OC3=O (centres undefined)	36*	2	34*	x	45*
CCCNC(=O)Cn1cnc2sc(C(=O)NCCCN3CCOCC3)c(C)c2c1=O	-1	0	-1	-2	-3
O=C(O)CSc1nc2ccc(C(=O)c3ccccc3)cc2[nH]1	x	x	-2	2	x
COc1ccc(Cl)cc1C(=O)NC(=S)Nc1cc(-c2nc3ccccc3[nH]2)ccc1C	3	3	34*	2	-30
Cc1cc(C)n(CC(O)Cn2c(C)c(C)c3ccccc32)n1 (centres undefined)	6	-3	-4	44*	-45
COC(=O)c1sc2nc(CN3CCN(c4ccc(OC)cc4)CC3)[nH]c(=O)c2c1C	-2	2	0	15	18
C=CC(=O)Nc1cccc(Nc2nc(N[C@H]3CC[C@H](N(C)C)CC3)nc3c2ncn3C(C)C)c1	x	x	14	68*	x
COc1cc2ccccc2cc1C(=O)OCc1nc2ccsc2c(=O)[nH]1	3	1	-1	0	-12
CC(C)C(=O)NC(C)C(c1cccs1)N1CCN(c2ccccc2)CC1 (centres undefined)	1	3	-4	-1	7
O=C(Nc1ccc(N2CCCC2)c(Cl)c1)c1cccc(-c2cc3ccccc3oc2=O)c1	16*	1	22	6	5
Cc1ccc(Nc2nc(-c3sc(NC(=O)c4cccc(Cl)c4)nc3C)cs2)cc1	8	-1	x	x	13
COc1cccc(C(=O)Oc2cc3c4c(c2)C(C)=CC(C)(C)N4C(=O)C3=O)c1	17*	5	9	7	1
O=C(O)CC(C(=O)O)N1C(=O)/C(=C/c2ccc(-c3nc4ccccc4s3)o2)SC1=S (centres undefined)	11	2	23	71*	17
